Source: paper PMC12864922, “TDP-43 directly inhibits mRNA accumulation in neurites through modulation of mRNA stability”
Whole data set: some 9,900 sequences, median “r (bound/input frequency ratio)” near 0.7, cut for the highest 2% near 6.5. Only a selection was taken, and the highest values are over-represented in it overall.

B1: ENSMUSG00000058297.107|Spock2|69:74 (ssRNA)
RNA: GGGAGUUCUACAGUCCGACGAUCGCUUCGAUAUCCGCAUGCUAUGAGGCAGGACCUGUACACACAGCAAGGCUUACUAUCCGUCUCCUGACAUCCGAAGAGCUCGUCGCAGCACACACUAAUGGCCCUUGGGCUGCACGUGGUUAAGCAUAGCUGUCUCUGUGGCCCAACACAAAGAGGUAAACUUACUUAAAACACAGGGGUUUUGUUGCUGUUUGUUUUUUGUUAGUUUGUUUGUUGAUAAUUGGAUUGAGGAGUUAAUCCUCUGUCACAAUGUCAAAAGCAUGGACAUCCCUGAUAGAUUCUCUUGCGGUCGCACUAGUGUGGAAUUCUCGGGUGUCAAGG
B2: ENSMUSG00000061578.1365|Ksr2|224:228 (ssRNA)
RNA: GGGAGUUCUACAGUCCGACGAUCGCUUCGAUAUCCGCAUGCUACAGGACAGCCCAGCUUCCCACUCCAGACAUGUUGUUCUUACAUCUCUGACCCAGUGAUCUUUCUAGGGGUCUGUCACAUGUCCCAACAGGUGGACAGCUCUCCAAGUCACCAACCUGAGGAAAAUAUCCCUCCUUGUAAAAAGGCUUUCUCUUUGUAAAUGAUUCUGUUGCCUUUUUCUAAACACAAAGUAUAUAUACCUAUAAAUGCUAUAUAUAUUAUAUAACACAAUAUACAUAAAGACUACUUCUUGUACAGCCCUCUCUUGCGGUCGCACUAGUGUGGAAUUCUCGGGUGUCAAGG
B3: ENSMUSG00000004113.365|Cacna1b (ssRNA)
RNA: GGGAGUUCUACAGUCCGACGAUCGCUUCGAUAUCCGCAUGCUAUAUACAAAGGCACAAUACCCUGAAACUUUAACAGAGUAUUUUAUUCCAGUAGGGUAAAAUUAAACGGGACUCUUGGACUGCGCAUGUGACUGCACCCACGUUGCAACAGAGAAGGAUGUGCAUUUUGAUACUGAUGUUCUGUCUCUGUUCCAGCCCCAGCCCCCUUUUCUCUUGAGUGUUGAAUGUAUACAUUCUGUGUGGAACUACAGCUGCCUCAGACAAUCCUGGGUUGGGAAUCAUCUUUAUCCCACAUCAACAUACUCUUGCGGUCGCACUAGUGUGGAAUUCUCGGGUGUCAAGG
B4: ENSMUSG00000058297.177|Spock2 (ssRNA)
RNA: GGGAGUUCUACAGUCCGACGAUCGCUUCGAUAUCCGCAUGCUAUGUCAUCAUAUAGCUGAGAUUUGGAGUAGCCUGCUAUGAGGGCUUGCAGUUGCACUCUCUGUUCCCUGGCGAGGGUCCCCCUUGUCCCAAGGAGCAGAGGACCAGCAAGCAGCCCGUGUCUGCUCACCUUCUCCCUGACCCUCUAGGAAAUGGUUCCCUCUUGCCCCGACCAAUAGAAGGGCGUGUCCCCGAGACCCUUGUGAGGAACCACGGGGAGCUGUGACUUCCUGUGCCCAGAAGGUCCUGGAGGAGAGGCCCCACUCUUGCGGUCGCACUAGUGUGGAAUUCUCGGGUGUCAAGG

Each binder was assayed against TDP-43 (Homo sapiens, UniProt Q13148 1-414) (assay: RNA Bind-n-Seq with designed 260-mer pool; 25 mM Tris-HCl, 150 mM KCl, 3 mM MgCl2, BSA (printed 500 mg/mL), 20 units/mL SUPERase IN; pH not stated; 500 nM RNA pool, 1 h, 4 C; TDP-43 5, 50, 500 nM; high values mean tight binding). Details: protein: recombinant; tags: SBP (GST cleaved off with PreScission; pGEX-GST-SBP).
Chain of TDP-43 (Q13148 whole entry): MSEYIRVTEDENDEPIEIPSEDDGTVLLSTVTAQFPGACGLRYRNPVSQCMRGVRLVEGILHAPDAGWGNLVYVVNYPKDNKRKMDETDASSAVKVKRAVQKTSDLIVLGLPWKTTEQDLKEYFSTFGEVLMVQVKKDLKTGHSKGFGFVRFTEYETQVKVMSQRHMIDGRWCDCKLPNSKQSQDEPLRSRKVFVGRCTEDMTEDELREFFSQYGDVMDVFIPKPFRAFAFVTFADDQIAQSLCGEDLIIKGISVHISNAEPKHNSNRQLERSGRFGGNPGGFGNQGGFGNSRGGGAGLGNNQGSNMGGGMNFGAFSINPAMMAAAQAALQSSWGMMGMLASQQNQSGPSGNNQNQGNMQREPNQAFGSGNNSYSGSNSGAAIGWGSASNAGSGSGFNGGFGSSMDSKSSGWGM
Procedure, shortened: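 Binding (R) is the ratio of each oligo's mapped-read-normalized abundance in the bound fraction to its abundance in the input. To obtain it, SBP-tagged recombinant TDP-43 (5, 50 or 500 nM) on streptavidin beads was incubated with 500 nM of an in vitro-transcribed 260-nt 3′ UTR oligo pool for 1 h at 4 °C in 25 mM Tris-HCl, 150 mM KCl, 3 mM MgCl2, BSA and SUPERase IN. The RNA retained after washing was released with biotin, then reverse transcribed, amplified by PCR and sequenced.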
B1 was tested, and the binding signal was 1.04 R (bound/input frequency ratio). For B2, the binding signal was 0.125 R (bound/input frequency ratio). For B3, the binding signal was 0.216 R (bound/input frequency ratio). With B4 the binding signal was 0.086 R (bound/input frequency ratio).
